Compound activity deposited in PubChem BioAssay by National Center for Advancing Translational Sciences (NCATS).
RORgamma inh – ROR gamma (mouse) transcription inhibition | Drosophila S2 Gal4-RORgamma UAS-luciferase reporter, 20 h | Potency, µM (series often up to 53.6 µM), for inactives: top-dose activity change, negative = inhibition, most hits filed as inhibitors | P51450 | 310,000 tested, 5.4% active; also: potency is read from the fitted curve at half-maximal effect; nearly all actives have a fitted effect of over 60% in size
Target sequence (P51450 whole entry, looked up, the tested form may be a part): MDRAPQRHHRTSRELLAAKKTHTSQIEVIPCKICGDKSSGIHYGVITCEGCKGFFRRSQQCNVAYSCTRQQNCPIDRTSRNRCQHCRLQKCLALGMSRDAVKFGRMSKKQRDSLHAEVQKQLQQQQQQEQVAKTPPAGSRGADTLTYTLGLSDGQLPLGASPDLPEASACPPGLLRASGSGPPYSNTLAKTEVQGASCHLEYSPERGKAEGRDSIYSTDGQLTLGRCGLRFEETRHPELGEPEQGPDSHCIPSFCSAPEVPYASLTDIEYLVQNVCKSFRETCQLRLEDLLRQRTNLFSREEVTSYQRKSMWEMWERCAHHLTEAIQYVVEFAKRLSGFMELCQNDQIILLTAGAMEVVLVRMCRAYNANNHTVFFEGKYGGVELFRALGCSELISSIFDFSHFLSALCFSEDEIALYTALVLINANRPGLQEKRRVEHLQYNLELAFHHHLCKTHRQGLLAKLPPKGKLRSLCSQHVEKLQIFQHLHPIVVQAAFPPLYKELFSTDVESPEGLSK
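ROR gamma transcriptional activity was tracked as Gal4-UAS luciferase output in stably transfected Drosophila Schneider cells, with compound added 1 hr before 700 uM copper sulfate induction and a 20 hr ambient-temperature incubation.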
IL-1B inflam inh – inflammasome signaling inhibition, IL-1 beta readout; THP-1 LPS/ATP IL-1B secretion, AlphaLISA, 16 h; active compounds read low; activity change, % at 57.5 µM; 360,000 tested, 4.7% active; in the data active = activity change below about -50%; inconclusive = mostly about -30% to -49%
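THP-1 cells pretreated 1 hr with compounds (up to 57.5 uM final), then stimulated with LPS (250 ng/mL final) plus ATP (1.25 mM final); secreted IL-1B measured by AlphaLISA after 16 hr, decreased signal indicating inhibition.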
Gal4-VP16 FLuc – counter-screen for ROR gamma inhibitors: Gal4-VP16 reporter; Drosophila S2 Gal4-VP16 UAS-luciferase, luminescence, 20 h; 310,000 tested, 3.5% active; AID 2546; Potency, µM (series often up to 53.6 µM), for inactives: at the highest dose activity, negative = inhibition, actives largely listed as inhibitors;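 also: Gal4-VP16 expression switched on by copper sulfate through the metallothionein promoter; potency is read from the fitted curve at half-maximal effect; nearly all actives have a fitted effect of over 50% in size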
LDHA block – inhibitors of human lactate dehydrogenase A | purified LDHA, NADH/diaphorase-resazurin fluorescence; active compounds read low | activity change, % (values are at about 110 or 230 µM) | 480,000 tested, 0.15% active | AID 1347041; in the data active = activity change below about -30%; inconclusive = mostly about -25% to -30%;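 also: plate controls were DMSO wells for no effect and wells without enzyme for full effect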
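Resorufin fluorescence (ex540/em590), read at 0 and 20 min after diaphorase/resazurin addition, reports the NADH left after a 5 min room-temperature reaction of 2 nM human LDH5 with 0.06 mM NADH and 0.2 mM pyruvate.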
DT40 TDP1 CPT – DT40-hTDP1 cell growth loss with CPT. chicken DT40 Tdp1-/-;hTDP1 cells + 20 nM CPT, ATP luminescence, 48 h. Potency, µM (highest dose often 46.2 µM), without a hit: top-dose activity change, negative = growth inhibition, actives largely listed as inhibitors. 420,000 tested, 12% active. AID 686979; also: potency is read from the fitted curve at half-maximal effect; nearly all actives have a fitted effect of over 55% in size
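Cell growth measured by CellTiter-Glo luminescence after a minimum 48 h, 37 C compound exposure with 20 nM CPT in Tdp1-knockout DT40 cells stably expressing hTDP1, seeded 400/well; qHTS titration format.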
DT40 TDP1 no CPT – qHTS for Inhibitors of human tyrosyl-DNA phosphodiesterase 1 (TDP1): qHTS in cells in absence of CPT | DT40 Tdp1-/- hTDP1 cells, no CPT, ATP luminescence, 48 h | Potency, µM (series often up to 46.2 µM), inactives show top-dose activity change, negative = growth inhibition, actives largely listed as inhibitors | 420,000 tested, 15% active; also: potency is read from the fitted curve at half-maximal effect; nearly all actives have a fitted effect of over 55% in size
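Growth of hTDP1-complemented DT40 Tdp1-knockout cells is measured by ATP luminescence after at least 48 hr compound exposure at 37 °C, with DMSO substituting for the 20 nM CPT used in the parallel screen.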
Starred values were filed as active, the others as inactive; ? = inconclusive; · = not tested or not shown; [ ] = another dose, or the depositor's remark. Most compounds without a hit are left out; they make up all but 18% or so of the library. Unless noted, calls follow the shape of the dose curve; as a rule, active = well fitted curve in the direction sought with a large enough effect; inconclusive = small, poorly fitted or top-dose-only effect, or another doubt; inactive = no such curve, though single readings can be large; an effect the other way counts as inactive or inconclusive. Unless noted, % is scaled to controls: 0 for no effect and ±100 for the full control effect.

SMILES	RORgamma inh	IL-1B inflam inh	Gal4-VP16 FLuc	LDHA block	DT40 TDP1 CPT	DT40 TDP1 no CPT
O=[N+]([O-])c1ccccc1S(=O)(=O)Nc1cccc(-n2cccn2)c1	·	·	·	-4	·	·
Cc1ccc(Nc2nc(NCc3ccco3)c3ccccc3n2)cc1	?	-109*	-13%[10 µM]	-6	2.6µM*	2.6µM*
Cc1ccccc1-c1cc(=O)c2cc(NC(=O)c3ccco3)ccc2o1	·	·	·	-5	·	·
COc1ccccc1-n1cnc2c(c1=O)c1nc3ccccc3nc1n2-c1ccc(C)cc1	?	-1	-1%	-2	?	?
COc1ccc(C(=O)C2CCN(CCS(=O)c3ccccc3)CC2)cc1 (stereo unspecified)	·	·	·	4	·	·
C#CCN(C[C@H]1[C@H](OC(=O)NCc2ccco2)[C@H](OC(=O)NCc2ccco2)C[C@@H](C(=O)OC)[C@H]1C(=O)OC)S(=O)(=O)c1ccc(C)cc1	·	-72*	·	3	21µM*	?
COc1cccc(OC)c1C(=O)Nc1cccc(-c2nc3cc(C)cc(C)c3o2)c1	·	·	·	-3	13µM*	7.3µM*
CN(CCCNC(=O)c1ccncc1)CC(F)(F)F	·	·	·	0	·	·
COc1cc(-c2cnc3c(NC=O)cc(-c4cccc(C(F)(F)F)c4)cn23)cc(OC)c1OC	·	24	·	0	5.8µM*	5.2µM*
COc1cnc(-c2ccccn2)nc1Sc1ccccc1	2.5µM*	49	11µM*	2	1.5µM*	1µM*
CCOc1ccc(S(=O)(=O)N2CCSC2c2ccc(OC)c(Br)c2)cc1 (stereo unspecified)	·	·	·	-1	·	·
COc1ccc(NC(=O)c2c(NCc3cccs3)sc3c2CCCC3)c(OC)c1	·	·	·	3	16µM*	16µM*
O=C(CCn1c(=O)c2cccn2c2cccnc21)N1CCN(c2ccccc2F)CC1	·	·	·	-19	?	23µM*
Cc1ccsc1/C=N/NC(=O)C1CC1	·	·	·	11	·	·
O=C(NCC(=O)N(c1ccc2c(c1)OCO2)C(C(=O)NC1CCCC1)c1ccncc1)c1ccco1 (stereo unspecified)	6%	21	-2%	23	23µM*	23µM*
COC(=O)/C(=C\c1cc(OC)c(OC)c(OC)c1)c1nc2ccccc2[nH]1	-40%	-99*	16%	-6	?	16µM*
C=CCc1ccccc1OCC(O)CN1CCOCC1 (stereo unspecified)	·	-14	·	5	-8%	-22%
O=c1[nH]c(CSc2ccc(F)c(Cl)c2)nc2ccsc12	·	·	·	0	·	·
COc1cc(/C=C2\COC/C(=C\c3cc(OC)c(OC)c(OC)c3)C2=O)cc(OC)c1OC	3.2µM*	-99*	5µM*	3	1.2µM*	0.58µM*
CCN(Cc1ccccc1)C(=S)NC(=O)c1ccccc1Br	0.79µM*	-19	1.1µM*	-6	?	?
CC1=C(C(=O)OCC(F)(F)C(F)(F)F)C(c2cc3c(cc2Br)OCO3)NC(=O)N1 (stereo unspecified)	·	·	·	13	·	·
CC(=O)Nc1ccc(SCCCC(=O)c2ccc(F)cc2)cc1	·	·	·	12	·	·
NC(N)=NC(N)=Nc1ccc(Br)cc1	·	·	·	1	·	·
Cc1ccc(C)c(NC(=S)N(CCc2ccncc2)C(C)C)c1	11µM*	27	-8%	-9	8%	-2%
CC(Sc1ccc2c(c1)OCCO2)C(=O)O (stereo unspecified)	·	·	·	0	·	·
SMILES	RORgamma inh	IL-1B inflam inh	Gal4-VP16 FLuc	LDHA block	DT40 TDP1 CPT	DT40 TDP1 no CPT
CCNc1ccc(/C=C/c2ccnc3ccccc23)cc1	·	·	·	4	-109%	4µM*
Cc1ccc(C(=O)NC(=S)Nc2ccc(S(=O)(=O)N3CCN(C)CC3)cc2)cc1	11µM*	-6	-7%	-2	16µM*	21µM*
COc1cccc(OC)c1C(=O)NC(C)CCc1ccccc1 (stereo unspecified)	-6%	-9	-1%	-4	22%	12%
O=C(NCc1ccco1)c1cccc(-c2nnc(-c3ccccc3)o2)c1	22%	-28	2%	-3	21µM*	?
O=C(N/N=C/C1CC=CCC1)c1cc2ccccc2cc1O (stereo unspecified)	10µM*	76	?	9	10%	-16%
COCCn1cnc2c(c1=O)c1nc3ccccc3nc1n2/N=C/c1cccc(OC)c1	-27%	0	?	2	13µM*	12µM*
COc1ccccc1N(C)S(=O)(=O)c1ccc(C(=O)OCC(=O)N2CCC2)cc1	-44%	33	7%	1	?	?
C=CCC(C)(NCc1ccccc1)c1cccs1 (stereo unspecified)	·	·	·	11	·	·
CCc1nc2c(c(=O)[nH]1)C1(CCCC1)Cc1ccccc1-2	17%	-7	-6%	-7	-15%	-20%
Cc1cccc(NC(=S)NNC(=O)Cc2ccccc2)c1	11µM*	11	?	-6	2%	0%
C=CCn1c(SCC(=O)O)nc2c1c(=O)[nH]c(=O)n2C	·	·	·	3	·	·
ON=C1c2cc(OCCN3CCCCC3)ccc2-c2ccc(OCCN3CCCCC3)cc21	?	-97*	-11%	3	7.3µM*	8.2µM*
COc1cccc(-c2csc(NC(=O)Nc3ccccc3)n2)c1	17%	-22	?	-2	7.3µM*	2.3µM*
O=c1[nH]c(CN2CCCCC2)nc2c1C1(CCCCC1)Cc1ccccc1-2	-7%	14	7%	-5	13µM*	13µM*
Cc1ccc(NC(=O)CC23CC4CC(CC(C4)C2)C3)cc1	·	·	·	4	·	·
